Screening data deposited in PubChem by National Center for Advancing Translational Sciences (NCATS).
TRPV1 agonist: activates the human vanilloid receptor TRPV1 | Q8NER1 | TRPV1-expressing cells, Fluo-8 calcium influx, agonist mode | hit rate 0.19% among 320,000 | activation, % at 8.33 µM; in the data active means activation above about 80%; inconclusive means between about 30% and that limit
Target sequence (Q8NER1 whole entry, looked up): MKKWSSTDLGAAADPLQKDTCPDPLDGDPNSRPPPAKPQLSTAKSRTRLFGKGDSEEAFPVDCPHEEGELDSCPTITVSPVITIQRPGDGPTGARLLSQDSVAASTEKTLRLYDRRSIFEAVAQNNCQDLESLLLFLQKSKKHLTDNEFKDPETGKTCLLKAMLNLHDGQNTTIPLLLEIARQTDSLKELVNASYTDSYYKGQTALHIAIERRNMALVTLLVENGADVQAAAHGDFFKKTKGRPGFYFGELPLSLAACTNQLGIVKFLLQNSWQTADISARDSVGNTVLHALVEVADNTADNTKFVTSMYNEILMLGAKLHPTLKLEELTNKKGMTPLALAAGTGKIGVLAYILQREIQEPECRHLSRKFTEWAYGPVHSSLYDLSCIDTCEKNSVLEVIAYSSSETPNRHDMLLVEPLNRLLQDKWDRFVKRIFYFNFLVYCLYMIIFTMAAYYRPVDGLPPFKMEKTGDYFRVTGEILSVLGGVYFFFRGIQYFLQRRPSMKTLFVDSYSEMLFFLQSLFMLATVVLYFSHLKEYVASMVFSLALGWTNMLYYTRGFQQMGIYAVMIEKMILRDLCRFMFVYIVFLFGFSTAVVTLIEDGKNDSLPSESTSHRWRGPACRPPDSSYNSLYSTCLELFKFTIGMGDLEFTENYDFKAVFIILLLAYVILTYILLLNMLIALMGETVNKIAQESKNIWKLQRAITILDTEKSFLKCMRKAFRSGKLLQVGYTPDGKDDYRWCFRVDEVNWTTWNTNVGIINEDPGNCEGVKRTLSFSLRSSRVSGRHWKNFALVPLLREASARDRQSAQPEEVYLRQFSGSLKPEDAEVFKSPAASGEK
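TRPV1-expressing cells were cultured overnight at 35.5C and loaded with Fluo-8 calcium dye for 40 to 90 min at room temperature. After a 10 s baseline, compound was added and calcium influx was read kinetically for 3 min (ex 480/em 520 nm).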
KinaseGlo FLuc: Kinase-Glo luciferase inhibition (counter-screen). Kinase-Glo luciferase, ATP luminescence, 8 min. hit rate 0.28% among 200,000. AID 1379. Potency, µM (top dose mostly 38.3 µM), actives largely listed as inhibitors; further: nearly all actives have a fitted effect of over 60% in size
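Light output from Kinase-Glo luciferase with luciferin and 10 uM ATP in 50 mM imidazole pH 7.2, KCl, MgCl2, Tween 20, BSA; compound pin-delivered, 8-min ambient incubation, then luminescence read.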
MBNL1 CUG block: blocks human MBNL1 binding to CUG repeat RNA; Potency, µM (titrated, usually from 57.5 µM), hits mostly inhibitors; hit rate 0.036% among 280,000; AID 2675; TR-FRET MBNL1-His/biotin-(CUG)12 binding, 665/545 ratio; active means well fitted inhibition curve with a large enough effect in the signal ratio, with a control signal flat, not every such curve was filed as active; inconclusive means small, poorly fitted or top-dose-only effect, or effect the other way, or a change in a side signal; inactive means no such curve, though single readings can be large or run the other way; the % refers to the signal ratio
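TR-FRET between His-tagged MBNL1 and biotin-(CUG)12 RNA, detected with Tb anti-His antibody (0.055 ng/ul) and streptavidin-XL665 (5 nM), 60 min at room temperature. Compounds titrated 92 nM to 58 uM; 665/545 nm ratio normalized to buffer and complex controls.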
CBFb RUNX1 block: CBF-beta/RUNX1 interaction disruption; Q01196+Q13951; AlphaScreen CBFb-His/RUNX1-biotin binding, biochemical; Potency, µM (series often up to 59.8 µM), actives largely listed as inhibitors; 230,000 tested, under 10 active
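Compounds were screened at multiple concentrations against a preformed CBF-beta(His)/RUNX1(biotin) complex (30 nM of each) for 15 min at room temperature, followed by 90 min with nickel and streptavidin beads and AlphaScreen reading.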
TCR activator: T cell receptor activation | primary human leukocytes, anti-CD3, IL-2 HTRF, 48 h | 330,000 tested, under 10 active | AID 504894 | Potency, µM (series often up to 9.22 µM), most hits filed as activators
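Compounds are tested in HTS on primary human leukocytes co-incubated with a-CD3 beads for 48 hr. IL-2 output is measured by time-resolved FRET.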
TRPV1 PAM: human TRPV1 potentiation; Q8NER1; TRPV1-expressing cells, Fluo-8 calcium influx, capsaicin EC20 potentiation; potentiation, % at 8.33 µM; hit rate 0.02% among 320,000; in the data active means potentiation above about 80%; inconclusive means between about 30% and that limit
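TRPV1-expressing cells were cultured overnight at 35.5C and loaded with Fluo-8 calcium dye for 40 to 90 min at room temperature. After a 10 s baseline, compound was added and calcium influx was read kinetically for 3 min (ex 480/em 520 nm).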
MBNL1 TRFRET: MBNL1-poly(CUG) RNA binding inhibition confirmed; shares compounds with MBNL1 CUG block; TR-FRET MBNL1-His / biotin-(CUG)12 binding, 60 min; Potency, µM (series often up to 57.6 µM), most hits filed as inhibitors; hit rate 50% among 140
MBNL1 AlphaScrn: blocks MBNL1 binding to (CUG)12 RNA in AlphaScreen | shares compounds with MBNL1 CUG block | AlphaScreen MBNL1-His / biotin-(CUG)12 binding | Potency, µM (highest dose often 57.7 µM), actives largely listed as inhibitors | hit rate 30% among 140
Menin-MLL HTRF: counter-screen for MBNL1-poly(CUG) RNA binding inhibitors; shares compounds with MBNL1 CUG block; His-Menin/biotin-MLL peptide TR-FRET counterscreen; Potency, µM (series often up to 57.6 µM), hits mostly inhibitors; hit rate 20% among 120
Hits are given with their value; – = inactive; ? = inconclusive; · = no result shown; ! = not confirmed by another sample; [ ] = remark or other dose. Sampled rows, rich in hits. Any-hit rate of the full collection: about 0.35%. Unless noted, the call rests on the fitted dose curve; in most records, active means well fitted curve in the direction sought with a large enough effect; inconclusive means small, poorly fitted or top-dose-only effect, or another doubt; inactive means no such curve, though single readings can be large; an effect the other way counts as inactive or inconclusive.

SMILES	TRPV1 agonist	KinaseGlo FLuc	MBNL1 CUG block	CBFb RUNX1 block	TCR activator	TRPV1 PAM	MBNL1 TRFRET	MBNL1 AlphaScrn	Menin-MLL HTRF
C/C1=C2N=C(/C=C3N=C(/C(C)=C4\[N-][C@@](C)([C@@H]5N=C1[C@](C)(CCC(=O)NCC(C)OP(=O)(O)O[C@H]1[C@@H](O)[C@@H](n6cnc7cc(C)c(C)cc76)O[C@@H]1CO)[C@H]5CC(N)=O)[C@@](C)(CC(N)=O)[C@@H]4CCC(N)=O)[C@@](C)(CC(N)=O)[C@@H]\3CCC(N)=O)C(C)(C)[C@@H]/2CCC(N)=O.CC(=O)O.[Co] (stereo not given in full)	·	·	·	·	·	·	·	·	–
COc1ccccc1NC(=O)Nc1ccnn1C1CCCCC1	–	–	–	–	–	–	–	–	–
O=C1CC(c2ccc3c(c2)OCO3)c2cc(O)ccc2O1 (stereo not given)	·	–	·	?	·	·	·	·	·
CN1CCc2cc(NC(=O)Nc3cccnc3)ccc21	·	–	·	–	·	·	?	–	·
OC1(c2ccc(Cl)cc2)CCN(Cc2cn[nH]c2-c2ccccc2)CC1	–	·	10µM	–	–	–	41.1µM	–	–
O=C(Nc1ccc(F)c(Cl)c1)Nn1cnnc1	–	·	39.8µM	·	·	–	13µM	–	?
O=[N+]([O-])c1ccc(/C=N/Nc2nc(N3CCCCCC3)nc(N3CCCCCC3)n2)o1	–	–	?	–	–	–	·	·	·
O=C(NCCCN1CCCCCC1)c1ccc(CS(=O)(=O)Cc2ccccc2F)o1	–	–	39.8µM	?	–	–	?	–	–
CCCCc1nc2c(c3c1C[C@H](C)OC3)CN(C(=O)COC)CC2	·	–[7.66 µM]	·	–[13.1 µM]	·	·	·	·	·
CC1CCN(CCCNC(=O)c2ccc(CS(=O)(=O)Cc3ccccc3F)o2)CC1	–	–	–	–	–	?	·	·	·
C=C1CCC[C@]2(C)C[C@H]3OC(=O)[C@H](CNCCc4ccccc4OC)C3CC12 (stereo not given in full)	·	–	·	–	·	·	·	·	·
O=C1c2c(O)ccc(O)c2C(=O)c2c(NCCNCCO)ccc(NCCNCCO)c21	–	12.6µM!	?	?	–	–	1.58µM	?	–
CCOC(=O)CCCCC(=O)c1[nH]c(=O)[nH]c1Cn1cnc2ccccc21	–	–	10µM	–	–	–	10.3µM	2.59µM	25.9µM
COc1ccc(NC(=O)Nn2cnnc2)cc1OC	–	·	39.8µM	·	–	–	25.9µM	–	?
COC(=O)[C@@H](NC(=O)N1CCc2nc(-c3ccc(OC)cc3C)c3c(c2C1)CO[C@@H](c1ccccc1)C3)C(C)C	·	–[7.66 µM]	·	–[13.1 µM]	·	·	·	·	·
COc1ccc(C)cc1S(=O)(=O)Nc1ccc(F)c(Cl)c1	–	–	25.1µM	–	–	–	–	–	–
COc1ccc(/C=N/Nc2nccnc2Cl)cc1	–	7.08µM	?	–	–	–	?	–	–
CN1CCN(c2ccc3nc(-c4ccc5nc(-c6ccc(O)cc6)[nH]c5c4)[nH]c3c2)CC1	·	–[7.66 µM]	·	·	·	·	·	·	·
COc1ccc(C(=O)O/N=C2\C(=O)N(C)c3ccccc32)cc1	·	·	·	·	–	·	·	·	·
COc1ccc(C(c2c(C)[nH]n(-c3ccccc3)c2=O)c2c(C)[nH]n(-c3ccccc3)c2=O)cc1OC	–	–	39.8µM	–	–	–	?	?	–
CCO/C=C1/C(=O)N(Cc2ccccc2)C(=O)c2ccccc21	–	–	15.8µM	–	–	–	–	51.7µM	–
Oc1ccc(Cl)cc1C1C=C(c2ccc3c(c2)OCO3)NC(c2cc(Br)ccc2F)N1 (stereo not given)	–	·	·	·	·	–	·	·	·
CC(C)[C@H](NC(=O)[C@@H](Cc1c[nH]c2ccccc12)NC(=O)[C@H](Cc1ccc(O)cc1)NC(=O)[C@@H](N)CC(=O)O)C(=O)N[C@H](Cc1c[nH]c2ccccc12)C(=O)N[C@H](Cc1c[nH]c2ccccc12)C(=O)N[C@@H](CCCCN)C(N)=O	·	·	·	–	·	·	·	·	·
COc1ccc(CN2CCN(c3cccc(C)c3C)CC2)cc1OC	–	–	25.1µM	–	–	?	16.3µM	–	?
O=C(CSc1n[nH]c(-c2ccncc2)n1)NC1CCS(=O)(=O)C1 (stereo not given)	–	–	7.94µM	–	·	?	10.3µM	–	?
SMILES	TRPV1 agonist	KinaseGlo FLuc	MBNL1 CUG block	CBFb RUNX1 block	TCR activator	TRPV1 PAM	MBNL1 TRFRET	MBNL1 AlphaScrn	Menin-MLL HTRF
Cc1ccc(NC(=O)CSc2ncc(S(=O)(=O)c3ccccc3)c(=O)[nH]2)cc1C	–	–	25.1µM	–	–	–	?	?	–
Cc1ccccc1C	·	·	·	–	·	·	·	·	·
O[C@@H](c1cc([C@@]23C[C@H]4CC[C@@H]2C[C@H](C4)C3)nc2c(Cl)cc(Cl)cc12)C1CCCCN1 (stereo not given in full)	·	–[7.66 µM]	·	·	·	·	·	·	·
C=CCn1c(NS(=O)(=O)c2ccccc2)c(S(=O)(=O)c2ccc(C)cc2)c2nc3ccccc3nc21	–	–	20µM	–	–	–	–	?	–
CC(=O)N1CCN(C(=O)c2ccco2)CC1	–	·	–	·	–	–	·	·	·
Cn1c(=O)c2c(ncn2CCO)n(C)c1=O	–	–	–	–	–	–	–	–	–
O=C(O)CCCCCCCC(=O)O	–	–	20µM	–	–	–	?	?	–
Nc1cc(N)cc(-c2nc3ccccc3[nH]2)c1	–	–	?	?	–	–	·	·	·
CCc1nnc(SCC(=O)N2CCCc3ccccc32)nc1CC	–	–	–	–	·	–	·	·	·
CCCCN1C(=O)NC2NC(=O)NC21 (stereo not given)	–	–	5.62µM	–	–	–	3.26µM	1.16µM	?
O=C(CSc1nc2ccccc2s1)c1sc2sc3ccccc3[n+]2c1O	·	–[7.66 µM]	·	·	·	·	·	·	·
COc1cc(C(=O)Nc2ccc3nc(N4CCN(C)CC4)cc(C)c3c2)cc(OC)c1OC	–	·	22.4µM	·	–	–	10.3µM	–	29.1µM
c1csc(C(c2nnnn2C2CCCCC2)N2CCCC3(CCCCC3)C2)c1 (stereo not given)	–	–	25.1µM	–	–	–	–	–	–
O=C(Nc1cccc([N+](=O)[O-])c1)c1ccncc1	–	–	?	–	–	–	·	·	·
O=S(=O)(N/N=C\c1ccc(-c2ccccc2Cl)o1)c1ccccc1	–	–	20µM	–	–	–	–	–	–
CCCNC(=O)Nc1cc(OC)c(OC)cc1Cc1nccc2cc(OC)c(OC)cc12	–	·	25.1µM	·	–	–	13µM	–	?
